{
  "source": "PubChem BioAssay (NCI)",
  "note": "The panel holds about 83,000 compounds, 20% with a hit somewhere; the sample as a whole holds those more often.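 96-well plates, one dose, 48 hours. Percent growth reported; active if below 10.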 The source made the active and inactive calls.",
  "data": [
    {"system": "MDA-MB-231 breast", "assay": "NCI-60 one-dose screen, 48 h (100 = growth as untreated, 0 = no growth, -100 = all killed)", "conditions": "10 µM unless noted", "values": [
      {"smiles": "c1csc(C2=NN3C(C2)c2ccccc2OC3c2ccncc2)c1", "note": "(stereo not drawn)", "growth": "89.1% (inactive)"},
      {"smiles": "CC1=CC(C)(C)Nc2ccc(Cc3ccc4c(c3)C(C)=CC(C)(C)N4)cc21", "growth": "86.1% (inactive)"},
      {"smiles": "CCCCn1c(-c2ccc(C(=O)O/N=C(\\N)c3ccc4ccccc4c3)cc2)nc(-c2ccccc2)c1-c1ccccc1", "growth": "70% (inactive)"},
      {"smiles": "O=C(Nc1ccc(Cl)cc1)c1cc2cc(F)ccc2cc1O", "growth": "-23.4% (active)"},
      {"smiles": "Cn1cc(-c2nonc2-c2cn(C)c3ccc(F)cc23)c2cc(F)ccc21", "growth": "82.3% (inactive)"},
      {"smiles": "CCN(CC)S(=O)(=O)c1ccc(OC)c(NC(=O)c2[nH]c(C)c3c2CCCCC3=O)c1", "growth": "43% (inactive)"},
      {"smiles": "COc1cccc(-c2nc3sccn3c2-c2ccnc(NCCCNS(=O)(=O)c3cccc(F)c3)c2)c1", "growth": "65.4% (inactive)"},
      {"smiles": "COc1cc(/C=C/c2cc(/C=C/c3ccc(O)c(OC)c3)n(-c3c(C)cccc3C)c(=O)n2)ccc1O", "growth": "23.1% (inactive)"},
      {"smiles": "COc1cccc(-c2nc(SCC(=O)Nc3ccc(C(=O)/C=C/c4ccc(OC)c(OC)c4)cc3)[nH]c(=O)c2C#N)c1", "growth": "67.6% (inactive)"},
      {"smiles": "Cc1cc(C)c2nc3nc(C)cc(C)c3c(N)c2c1", "growth": "30.2% (inactive)"},
      {"smiles": "FC(F)(F)c1ccc(-c2cn3nc(-c4c[nH]c5ccc(Br)cc45)sc3n2)cc1", "growth": "88% (inactive)"},
      {"smiles": "CC(=O)O[C@H]1[C@@H]2OC(=O)C(CSc3ccccc3)[C@@H]2C[C@H]2O[C@]2(C)CC/C=C(\\C)CCC[C@@H]1C", "note": "(stereo partly drawn)", "growth": "14.9% (inactive)"},
      {"smiles": "Cc1cc(C)nc(SC2=C(Nc3ccc(O)cc3)C(=O)N(Cc3ccccc3)C2=O)n1", "growth": "80.7% [40 µM] (inactive)"}
    ]}
  ]
}
